# Screens deposited in PubChem BioAssay by National Center for Advancing Translational Sciences (NCATS).
# Nrf2 block: Nrf2 pathway inhibition; 360,000 tested, 2.1% active; A549 ARE-Fluc reporter, luciferase luminescence, 18-24 h; Potency, µM (titrated, usually from 46 µM), for inactives: at the highest dose activity change, negative = inhibition, hits mostly inhibitors; further: potency means the concentration at half of the fitted maximal effect; on the % scale 0 is the no-effect control and ±100 the full control effect; nearly all actives have a fitted effect of over 60% in size
#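 A549 ARE_Fluc cells, 5000/well, 5% FBS OPTI-MEM; compounds in dose-response, 18-24 h at 37 °C/5% CO2; CellTiter-Fluor viability read (Ex 405/Em 525), then BugLite luciferase luminescence = Nrf2 activity.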
# IDH1 R132H inh: human IDH1 R132H inhibition; O75874; IDH1-R132H enzyme, NADPH consumption, diaphorase/resazurin fluorescence; Potency, µM (series often up to 76.6 µM), for the others: top-dose activity change, negative = inhibition, most hits filed as inhibitors; 390,000 tested, 0.093% active; AID 602179; further: potency means the concentration at half of the fitted maximal effect; on the % scale 0 is the no-effect control and ±100 the full control effect; nearly all actives have a fitted effect of over 65% in size
# Target sequence (O75874 whole entry R132H, stated change not applied): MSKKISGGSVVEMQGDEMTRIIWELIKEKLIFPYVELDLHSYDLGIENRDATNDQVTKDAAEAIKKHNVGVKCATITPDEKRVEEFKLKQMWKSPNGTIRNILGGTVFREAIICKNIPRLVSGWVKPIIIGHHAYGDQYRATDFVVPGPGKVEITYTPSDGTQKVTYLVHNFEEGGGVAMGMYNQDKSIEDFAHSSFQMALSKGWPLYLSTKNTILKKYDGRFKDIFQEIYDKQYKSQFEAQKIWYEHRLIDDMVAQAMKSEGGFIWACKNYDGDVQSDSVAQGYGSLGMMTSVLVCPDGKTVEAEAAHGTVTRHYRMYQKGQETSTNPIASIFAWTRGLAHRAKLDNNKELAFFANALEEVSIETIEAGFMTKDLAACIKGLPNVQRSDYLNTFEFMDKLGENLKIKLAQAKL
#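 IDH1-R132H (0.5 ug/mL) preincubated 30 min with compound, then NADPH (0.016 mM) and alpha-KG (2 mM) added; 80 min at RT, pH 7.5. Remaining NADPH coupled via diaphorase/resazurin to fluorescence (540/590 nm); concentration-response curves normalized to no-enzyme control.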
# A549 tox: counter-screen for Nrf2 inhibitors: cytotoxicity in A549 cells; AID 504648; 390,000 tested, 0.16% active; Potency, µM (titrated, usually from 46 µM), for the others: at the highest dose activity change, negative = cytotoxicity, most hits filed as inhibitors; A549 ARE-Fluc cells, CellTiter-Fluor viability, 18-24 h; further: potency means the concentration at half of the fitted maximal effect; on the % scale 0 is the no-effect control and ±100 the full control effect
#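 A549 ARE_Fluc cells in 5% FBS OPTI-MEM were exposed to compounds in concentration-response for 18-24 h at 37 deg C. Viability was read by CellTiter-Fluor fluorescence (Ex 405/Em 525) after 30 min, before the luciferase read.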
# Nrf2 ARE act: activates Nrf2 signaling; AREc32 ARE-luciferase reporter (MCF7-derived line), luminescence, 24 h; 410,000 tested, 0.31% active; Potency, µM (titrated, usually from 46.1 µM), inactives show top-dose activation, usual class: activators; further: potency means the concentration at half of the fitted maximal effect; % of control where 0% means no effect; nearly all actives have a fitted effect of over 65% in size
#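 Reporter line AREc32 (ARE-Fluc), seeded overnight in OPTI-MEM with 5% FBS; compound pin-transferred, 24 hr at 37 deg C, 5% CO2; luminescent read-out.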
# Giardia killer: Giardia lamblia killing | activity change, % at 7.66 µM, hits read low | Giardia lamblia trophozoite viability | 340,000 tested, 0.15% active | AID 540267; in the data active means activity change below about -80%; inconclusive means between about -30% and that limit;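 further: parasites exposed to compound for two days anaerobically before the ATP read; on the % scale 0 is the no-effect control and ±100 the full control effect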
#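 ATP-content bioluminescence gauges trophozoite survival. Cells (100/well) receive compound and incubate anaerobically for 48 hrs at 37 deg C; detection reagent follows for 15-30 min at room temperature.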
# Apoferritin bind: candidate novel general anesthetic via apoferritin binding. AID 485281. apoferritin/1-aminoanthracene competitive binding, fluorescence. 350,000 tested, 0.074% active. Potency, µM (top dose mostly 77.5 µM), for inactives: top-dose activity change, negative = displacement, hits mostly inhibitors. P02791; further: potency means the concentration at half of the fitted maximal effect; on the % scale 0 is the no-effect control and ±100 the full control effect; nearly all actives have a fitted effect of over 20% in size
# Target sequence (P02791 2-175 limits assumed): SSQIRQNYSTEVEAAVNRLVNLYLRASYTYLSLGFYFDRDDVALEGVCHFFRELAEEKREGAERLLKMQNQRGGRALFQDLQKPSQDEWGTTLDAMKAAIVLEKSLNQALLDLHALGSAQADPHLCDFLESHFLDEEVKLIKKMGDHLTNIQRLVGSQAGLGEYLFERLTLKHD
#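 Horse-spleen apoferritin (10 uM) in 50% saturated 1-aminoanthracene in PBS was incubated 10 min at room temperature with compound. Fluorescence (ex 380, em 535 nm) was normalized to free and bound 1-AMA, with concentration-response fitted by a four-parameter Hill equation.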
# An asterisk follows results filed as active; ? = inconclusive; . = no result given; [ ] = remark or other dose. Only some compounds are listed: those with a hit (about 2.3% of all), similar ones and a draw of the others. Unless noted, the call rests on the fitted dose curve; in most records, active means well fitted curve in the direction sought with a large enough effect; inconclusive means small, poorly fitted or top-dose-only effect, or another doubt; inactive means no such curve, though single readings can be large; an effect the other way counts as inactive or inconclusive.
SMILES,Nrf2 block,IDH1 R132H inh,A549 tox,Nrf2 ARE act,Giardia killer,Apoferritin bind
Cc1cc(C(=O)N/N=C/c2ccc([N+](=O)[O-])o2)c(C)o1,0.1%,0.6%,-7.2%,8.0%,-96.8*,-0.2%
Cc1ccc[n+](C(C)C(=O)c2ccc(Cl)cc2)c1 (stereo unspecified),-2.9%,-6.8%,-1.2%,-0.4%,14.5,-1.8%
COc1cccc(C2=Nn3c(nnc3-c3cc(OC)cc(OC)c3)SC2)c1,?,.,-8.8%,.,.,?
COc1cccc(C(=O)NCc2cn3ccccc3n2)c1,23.1µM*,33.5%,-0.6%,9.2%,.,-7.1%
CCc1nc2cccnc2n1-c1ccc(CC(=O)Nc2ccccc2Cl)cc1,?,-15.0%,15.8%,3.8%,.,3.8%
C=CC1CN2CCC1CC2[C@@H](O)c1ccnc2ccc(OC)cc12 (stereo partly specified),6.1%,.,-1.1%,.,-4.8,2.6%
Cc1nc2cc(-c3cccc(F)c3)nn2c(C)c1CCC(=O)NC(C)CCc1ccco1 (stereo unspecified),0.82µM*,17.2%,0.3%,1.2%,-14.2,-14.1%
Cc1nc(C)c(-c2ccc(SCC(=O)Nc3ccccc3F)nn2)s1,.,13.2%,-0.9%,4.4%,.,22.4µM*
Clc1ccc(Cn2cc3c(n2)-c2cc4ccccc4n2C3)cc1,0.3%,.,0.1%,.,11.1,.
COc1ccc(CNC(=O)c2cc(S(=O)(=O)N3CCCCC3)ccc2Cl)cc1OC,16.4µM*,-0.2%,0.4%,2.5%,23.3,.
COC(=O)c1ccc(NC(=O)c2cccc(N3C(=O)C4C5C=CC(C6CC56)C4C3=O)c2)cc1 (stereo unspecified),20.6µM*,-1.5%,?,-0.5%,-11.9,?
O=C(Nc1ccccc1Oc1ccccc1)[C@@H]1O[C@H](CO)[C@H](O)[C@H](O)[C@H]1O,.,.,.,0.4%[9.22 µM],.,.
COc1ccc(-c2cc(C(F)(F)F)nc(SCC(=O)N(C)Cc3ccccc3)n2)cc1,?,-3.4%,-10.7%,4.0%,.,?
COc1ccc(CN(Cc2ccccc2)C(=O)c2ccccc2N)cc1COc1ccc(NC(C)=O)cc1,-9.9%,.,-2.4%,.,.,.
O=C(NCC(c1cccs1)N1CCOCC1)c1ccccc1NS(=O)(=O)c1cccc([N+](=O)[O-])c1 (stereo unspecified),20.6µM*,-9.1%,?,3.1%,-0.5,-6.2%
CC1CCN(S(=O)(=O)c2ccc3c(c2)N(CC(=O)NCCc2ccc(Cl)cc2)C(=O)CO3)CC1,16.1%,2.2%,1.1%,7.8%,.,-14.9%
CN(C)c1ccc(C=c2c3ccccc3n3c2cc(-c2ccccc2)[n+]3C)cc1,5.8µM*,-1.2%,16.4µM*,-0.1%,-17.3,.
COc1cc(C=c2c3ccccc3n3c2cc(-c2ccccc2)[n+]3C)cc(OC)c1OC,16.4µM*,-3.3%,?,15.4%,-0.2,.
CCN1C(=O)S/C(=C/c2ccc(Sc3nc4ccccc4[nH]3)o2)C1=O,20.6µM*,3.9%,-7.9%,8.1%,-4.6,-17.3%
S=c1[nH]nc(Cc2cccs2)n1-c1ccccc1Cl,16.4µM*,-4.4%,5.9%,-1.2%,8.4,-9.1%
COc1ccc(S(=O)(=O)c2c(Nc3ccc(C)cc3C)sc(C(=O)c3ccc(F)cc3)c2N)cc1,.,2.1%,-9.7%,-0.6%,.,63.6%
O=C(CNc1ccc2ccccc2c1)N/N=C/c1ccc(C(=O)O)cc1,27.2%,4.5%,10.8%,4.8%,-1.0,-8.9%
O=[N+]([O-])c1ccc2c(c1)S(=O)(=O)C=C2,.,.,.,.,.,-5.9%
COc1ccc(OCC(=O)NNc2c3ccccc3nc3ccccc23)cc1,20.6µM*,-1.0%,?,-0.6%,-3.4,-5.4%
COc1ccc(-n2cc(-c3ccc4c(c3)OCO4)n(CC(=O)Nc3cc(Cl)ccc3C)c2=O)cc1,?,28.5%,-19.2%,4.2%,.,-6.7%
SMILES,Nrf2 block,IDH1 R132H inh,A549 tox,Nrf2 ARE act,Giardia killer,Apoferritin bind
N#Cc1c(N)nc2c3c(sc(=N)c2c1N)NC(=O)CC3c1ccccc1 (stereo unspecified),10.2%,-11.6%,-5.3%,4.8%,17.7,-13.4%
COC(=O)c1scc(C)c1NC(=O)C(Cl)c1ccccc1 (stereo unspecified),3.5%,0.4%,2.3%,12.6µM*,-23.7,-8.7%
Fc1ccc(F)c(C2=NNC(=Nc3ccccc3F)SC2)c1,-14.4%,?,?,15.4%,7.2,-21.7%
Cc1cc(NS(=O)(=O)c2ccc3c(c2)CCC(=O)N3)ccc1F,?,.,-2.7%,.,.,.
CCc1ccc(-c2nc3c(=O)n(C)c(=O)nc-3n(CC)n2)cc1,14.6µM*,.,?,.,-90.7*,.
O=C(Nc1cccnc1)c1ccc(CN2CCc3ccccc3C2)cc1,13µM*,-1.5%,5.3%,1.6%,-10.0,-18.6%
CN(C)/N=C/C=C1\CCC/C(=C\c2ccc(F)c(F)c2)C1=O,?,-2.5%,-27.8%,17.8µM*,-9.8,-18.7%
CCOc1ccccc1NC(=O)C(Cc1ccccc1)NS(=O)(=O)c1ccc(Br)s1 (stereo unspecified),18.4µM*,-5.5%,-10.5%,0.0%,.,65.8%
COc1ccc(/C=C/c2nnc(NC(=O)COc3ccc(Cl)cc3)s2)cc1,-2.7%,.,2.7%,.,27.5,.
CSc1ccc(CCNC(=O)c2ccc(CS(=O)Cc3ccc(Cl)cc3)o2)cc1 (stereo unspecified),2.8%,0.7%,-1.6%,-0.3%,-15.4,-3.4%
CC1(C)Cc2c(C#N)c(SCC(=O)O)nc(N3CCOCC3)c2CO1,1.5%,0.4%,0.2%,0.1%,3.8,.
O=C(Cn1c(COc2ccccc2)nc2ccccc21)Nc1cc(Cl)cc(Cl)c1,-4.4%,-0.8%,-17.0%,-0.9%,?,1.5%
Cc1ccc2onc(CC(=O)N3CCN(c4ccc(F)cc4)CC3)c2c1,16.4µM*,3.9%,?,0.2%,.,-17.3%
